Here are results for 40 compounds from PubChem BioAssay (NCATS).

SMILES strings stand for the structures. Records with an inconclusive call do not appear. Where a call stands in place of a potency, no number is given. Active and inactive are the calls of the source. Unless noted, calls follow the shape of the dose curve; as a rule, active = well fitted curve in the direction sought with a large enough effect; inconclusive = small, poorly fitted or top-dose-only effect, or another doubt; inactive = no such curve, though single readings can be large; an effect the other way counts as inactive or inconclusive.

Test [1] can be described thus: Validation screen for small molecules that induce DNA re-replication in MCF 10A normal breast cells (AID 463097). Also: nearly all actives have a fitted effect of over 60% in size. In short, it runs like this:
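Image-based qHTS: normal breast cells are incubated with compound for 48 hr, stained with Hoechst, and scanned for total nuclear fluorescence. Compounds raising the fraction of nuclei with elevated DNA content count as re-replication inducers.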

Test [2] addresses Ubiquitin carboxyl-terminal hydrolase 2 (Homo sapiens) (UniProt O75604). Briefly: qHTS Validation Assay for Inhibitors of Ubiquitin-specific Protease USP2a Using CHOP2 as the Reporter (AID 463106). In short, it runs like this:
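Readout was coupled fluorescence (Ex 485/Em 531 nm), read 60 min after adding 25 nM final Ub-CHOP2 and 25 nM reporter substrate. Beforehand, 10 nM final USP2 core had 30 min at RT with compound in pH 8.0 buffer. Curves were fitted after normalization to NEM and flagged for artifacts using time-zero reads.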

The target in test [3] is DNA polymerase III PolC-type (Bacillus subtilis (strain 168)) (UniProt P13267). Briefly: qHTS Validation Assay for the Inhibitors of DNA Replication in Gram-Positive Bacteria (AID 485295).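 Also: reconstituted holoenzyme with PolC plus beta clamp SSB and primase; PicoGreen fluorescence of double-stranded DNA made on primed circular M13 template; series mostly up to about 57 µM.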 An outline of the steps: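 First, compound is mixed with the reconstituted replication complex and held at room temperature. Next, circular single-stranded M13Gori with nucleotides starts synthesis. Finally, PicoGreen in EDTA halts the reaction and stains double-stranded product for fluorescence reading.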

The target in test [4] is Tumor susceptibility gene 101 protein (Homo sapiens) (UniProt Q99816). Briefly: qHTS Validation Assay for Iinhibitors of HIV-1 Budding by Blocking the Interaction of PTAP/TSG101 (AID 485342; calls by dose curve). In short, it runs like this:
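Binding of a FITC-tagged PTAP-motif peptide (50 nM) to the Tsg101 binding domain (10 uM) is monitored by fluorescence polarization. Compounds are pin-delivered before peptide addition, and incubation runs 20 min at room temperature.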

The nature of test [5]: qHTS Validation Assay to Find Inhibitors of Chronic Active B-Cell Receptor Signaling (AID 485345; active = well fitted curve in the direction sought with a large enough effect in the main read-out, with a control signal flat, not every such curve was filed as active). An outline of the steps: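 Read-out: ratio of filter-corrected green (IkappaBalpha fusion) to red (native) luciferase signal in doxycycline-induced TMD8 cells after 4 h at 37C. Titration spanned 46 uM–3 nM; Data were normalised to basal cells and 10 uM MG-132 wells.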
For test [6], the target named is Beta-2 adrenergic receptor (Homo sapiens) (UniProt P07550). Briefly: qHTS validation assay of beta-arrestin-biased ligands of beta2-adrenergic receptor (AID 485366). An outline of the steps:
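Compound series up to 46 microM applied to beta2-AR/beta-arrestin Tango cells, 18 hr, 37 degrees C, 5% CO2. Read-out: tTA-driven luciferase luminescence, converted to %Activity; concentration-response curves assigned curve classes.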

Test [7] concerns the target Thioredoxin reductase 1, cytoplasmic (Rattus norvegicus) (UniProt O89049). Briefly: qHTS Assay for Substrates of Mammalian Selenoprotein Thioredoxin Reductase 1 (TrxR1) (AID 488772).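 Also: series mostly up to about 57 µM; a drop in NADPH fluorescence below the no-compound background marks a TrxR1 substrate.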 An outline of the steps:
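In this dual-purpose format, potential substrates are identified from the first fluorescence read after selenite addition, not from the 8-minute delta. Rat enzyme is preincubated with NADPH and then with compound at ~22 deg C.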

The target of test [8] is Flap endonuclease 1 (Homo sapiens) (UniProt P39748). Briefly: qHTS Validation Assay for the Inhibitors of Human Flap endonuclease 1 (FEN1) (AID 488816). An outline of the steps:
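qHTS format: compounds and 10 nM FEN1 incubated 15 min at room temperature before adding 50 nM substrate. Cleavage followed by reads at 0 and 15 min; normalized data fitted to a four-parameter Hill curve.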

Test [9] addresses M-phase phosphoprotein 8 (Homo sapiens) (UniProt Q99549). Briefly: qHTS Validation Assay for Inhibitors for MPP8 Chromodomain Interactions with Methylated Histone Tails (AID 488949).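 Also: 50 nM MPP8 with 50 nM peptide preformed then compounds added for 30 min; AlphaScreen signal from MPP8 chromodomain bound to biotinylated H3K9me3 peptide; top concentration of the series differs between compounds; nearly all actives have a fitted effect of over 55% in size.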 An outline of the steps: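 50 nM MPP8 + 50 nM b-H3K9me3 peptide, PBS pH 7.4/0.01% Tween-20, 30 min RT; + cpd 30 min RT; + AlphaScreen donor/Ni-chelate acceptor beads 10 ug/mL final, 30 min dark; luminescence read.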

Test [10] concerns the target Methanococcus maripaludis chaperonin (MmCpn) (UniProt Q6LX38). Briefly: High-Throughput Screening for Modulators of Cytosolic Chaperonin Activity: MmCpn Primary Screen (AID 488978).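 Also: 50 nM MmCpn enzyme hydrolysing 30 µM ATP at 37 °C.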 In short, it runs like this: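 Steps: chaperonin 50 nM final; add compound, 5 min RT; start with ATP, 30 uM final; hold 10 min at 37C; add ADP Transcreener HTRF reagent, 5 min; read ex 320, em 590 and 665 nm.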

Test [11] deals with Transient receptor potential cation channel subfamily V member 1 (Homo sapiens) (UniProt Q8NER1). Briefly: HTS Assay for Compounds that Act as Enhancers of the Vanilloid Receptor 1 (AID 488979). In short, it runs like this: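 Calcium influx kinetics via Fluo-8 (480/520 nm) in TRPV1-expressing cells, 2000/well cultured overnight at 35.5C. Compound-alone read 3 min (agonist phase), followed by EC20 capsaicin challenge for 2 min (enhancer phase).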

The target in test [12] is Thyrotropin receptor (Homo sapiens) (UniProt P16473). Briefly: qHTS Assay for Antagonists of the Thyroid Stimulating Hormone Receptor (AID 488980). Also: series mostly up to about 58 µM. In short, it runs like this: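 Readout is cAMP by HTRF competition between cellular cAMP and cAMP-d2 for a cryptate-labelled antibody. Antagonism was assessed in TSHR-transfected HEK293 cells stimulated with 4 nM TSH (EC80, final) in the presence of RO 20-1724.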

Test [13] addresses D(1A) dopamine receptor (Homo sapiens) (UniProt P21728). Briefly: HTS Assay for Allosteric Agonists of the Human D1 Dopamine Receptor: Primary Screen for Agonists (AID 488981). An outline of the steps: (§1)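 Calcium flux in an inducible, force-coupled HEK293 Trex D1 line (overnight at 30 C): agonist mode is the 180 s kinetic read after compound; potentiator mode is the following 180 s read after dopamine at EC20.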

For test [14] the target is unchanged. Briefly: HTS Assay for Allosteric Agonists of the Human D1 Dopamine Receptor: Primary Screen for Potentiators (AID 488982). In short, it runs like this:
as §1

The target is the same in test [15]. Briefly: HTS Assay for Allosteric Agonists of the Human D1 Dopamine Receptor: Primary Screen for Antagonists (AID 488983).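 Also: calcium flux response to an EC80 dopamine challenge measured with no-wash dye; nearly all actives have a fitted effect of over 65% in size.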 In short, it runs like this:
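Calcium flux readout, no-wash dye, inducible HEK293 T-REx D1 line (force-coupled). Compound added after 10 s baseline, 180 s kinetic read; then dopamine at EC80, further 180 s read.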

Test [16] in a line: Validation screen for small molecules that induce genotoxicity in human embryonic kidney (HEK293T) cells expressing luciferase-tagged ELG1 (AID 493106). Also: potency is read from the fitted curve at half-maximal effect. The following applies: luminescence. In short, it runs like this:
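qHTS format; 2,000 HEK293T ELG1-luc cells/well; 23 nL compound via pin tool; 16 hr, 37 °C/5% CO2; ONE-Glo, 30 min RT; luminescence read.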

In test [17] the target is ATP-dependent 6-phosphofructokinase (Trypanosoma brucei brucei) (UniProt O15648). Briefly: qHTS Assay to Find Inhibitors of T. brucei phosphofructokinase: hit validation (AID 492961).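 Also: luminescence reports ADP formed as PFK phosphorylates fructose-6-phosphate with ATP; series mostly up to about 51 µM.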 In short, it runs like this: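 Measures ADP output of PFK (1.25 nM) at 0.1 mM ATP, 0.5 mM F6P, pH 8.0 TEA buffer with 5 mM MgCl2. No-enzyme wells define full inhibition; uninhibited enzyme wells define zero.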
ATP-dependent 6-phosphofructokinase (Trypanosoma brucei brucei), sequence (O15648 whole entry, looked up): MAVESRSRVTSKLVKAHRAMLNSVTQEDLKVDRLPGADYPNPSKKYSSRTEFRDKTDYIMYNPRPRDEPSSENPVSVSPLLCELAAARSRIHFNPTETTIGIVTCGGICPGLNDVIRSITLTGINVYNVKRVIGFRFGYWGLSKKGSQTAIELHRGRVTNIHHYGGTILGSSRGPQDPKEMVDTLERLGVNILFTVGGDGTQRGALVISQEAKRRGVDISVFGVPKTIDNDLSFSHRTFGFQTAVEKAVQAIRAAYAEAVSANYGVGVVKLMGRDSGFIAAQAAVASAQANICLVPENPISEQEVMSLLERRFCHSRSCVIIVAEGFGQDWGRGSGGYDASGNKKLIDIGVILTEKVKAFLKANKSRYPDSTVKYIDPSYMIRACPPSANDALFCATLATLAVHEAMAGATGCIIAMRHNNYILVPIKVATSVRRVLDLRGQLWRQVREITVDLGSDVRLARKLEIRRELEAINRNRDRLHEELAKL

D(1A) dopamine receptor (Homo sapiens), sequence (P21728 whole entry, looked up): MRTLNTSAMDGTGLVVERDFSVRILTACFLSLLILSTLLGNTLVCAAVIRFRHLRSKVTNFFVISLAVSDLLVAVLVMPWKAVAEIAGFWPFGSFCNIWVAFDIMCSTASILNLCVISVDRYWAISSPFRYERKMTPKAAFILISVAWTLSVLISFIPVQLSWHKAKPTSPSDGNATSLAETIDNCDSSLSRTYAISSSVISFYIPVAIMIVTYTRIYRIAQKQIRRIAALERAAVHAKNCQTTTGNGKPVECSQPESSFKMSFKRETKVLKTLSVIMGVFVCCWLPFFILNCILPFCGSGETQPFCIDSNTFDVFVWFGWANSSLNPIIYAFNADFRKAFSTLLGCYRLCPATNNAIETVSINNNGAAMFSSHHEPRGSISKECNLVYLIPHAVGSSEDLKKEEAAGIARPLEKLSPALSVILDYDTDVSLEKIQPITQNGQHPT
M-phase phosphoprotein 8 (Homo sapiens), sequence (Q99549 whole entry, looked up): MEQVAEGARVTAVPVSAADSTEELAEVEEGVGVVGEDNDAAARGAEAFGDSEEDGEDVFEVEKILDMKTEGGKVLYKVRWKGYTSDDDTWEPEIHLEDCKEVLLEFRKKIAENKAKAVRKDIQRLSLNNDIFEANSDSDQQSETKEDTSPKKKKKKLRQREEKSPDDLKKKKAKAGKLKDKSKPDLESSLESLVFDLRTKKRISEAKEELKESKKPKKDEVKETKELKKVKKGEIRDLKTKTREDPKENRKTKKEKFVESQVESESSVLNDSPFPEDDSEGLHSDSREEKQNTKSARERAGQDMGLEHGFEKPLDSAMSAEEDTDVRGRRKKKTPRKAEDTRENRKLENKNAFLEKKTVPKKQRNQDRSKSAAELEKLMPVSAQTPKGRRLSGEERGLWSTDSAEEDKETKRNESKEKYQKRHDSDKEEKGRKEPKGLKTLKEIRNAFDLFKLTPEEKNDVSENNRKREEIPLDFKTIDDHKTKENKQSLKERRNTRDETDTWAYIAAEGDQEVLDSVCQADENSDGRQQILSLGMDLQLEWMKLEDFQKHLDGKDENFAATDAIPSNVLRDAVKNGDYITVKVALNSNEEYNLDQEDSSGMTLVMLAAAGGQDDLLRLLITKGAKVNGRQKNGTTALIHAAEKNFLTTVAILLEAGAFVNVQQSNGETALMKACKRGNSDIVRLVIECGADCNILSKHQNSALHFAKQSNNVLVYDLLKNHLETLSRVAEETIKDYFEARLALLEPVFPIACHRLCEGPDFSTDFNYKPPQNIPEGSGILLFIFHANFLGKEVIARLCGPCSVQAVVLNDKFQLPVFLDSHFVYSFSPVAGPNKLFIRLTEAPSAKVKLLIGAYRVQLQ
Tumor susceptibility gene 101 protein (Homo sapiens), sequence (Q99816 whole entry, looked up, the tested form may be a part): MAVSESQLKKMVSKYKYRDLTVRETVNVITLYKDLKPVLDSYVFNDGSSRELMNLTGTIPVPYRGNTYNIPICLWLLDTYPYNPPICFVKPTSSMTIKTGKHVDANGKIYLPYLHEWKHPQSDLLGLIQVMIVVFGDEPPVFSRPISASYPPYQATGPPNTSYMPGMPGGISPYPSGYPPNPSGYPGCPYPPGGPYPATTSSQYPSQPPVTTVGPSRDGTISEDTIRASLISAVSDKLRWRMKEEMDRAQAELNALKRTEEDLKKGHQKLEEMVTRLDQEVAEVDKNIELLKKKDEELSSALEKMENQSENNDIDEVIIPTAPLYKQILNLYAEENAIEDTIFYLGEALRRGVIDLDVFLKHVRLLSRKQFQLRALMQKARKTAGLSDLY
Thioredoxin reductase 1, cytoplasmic (Rattus norvegicus), sequence (O89049 whole entry, looked up): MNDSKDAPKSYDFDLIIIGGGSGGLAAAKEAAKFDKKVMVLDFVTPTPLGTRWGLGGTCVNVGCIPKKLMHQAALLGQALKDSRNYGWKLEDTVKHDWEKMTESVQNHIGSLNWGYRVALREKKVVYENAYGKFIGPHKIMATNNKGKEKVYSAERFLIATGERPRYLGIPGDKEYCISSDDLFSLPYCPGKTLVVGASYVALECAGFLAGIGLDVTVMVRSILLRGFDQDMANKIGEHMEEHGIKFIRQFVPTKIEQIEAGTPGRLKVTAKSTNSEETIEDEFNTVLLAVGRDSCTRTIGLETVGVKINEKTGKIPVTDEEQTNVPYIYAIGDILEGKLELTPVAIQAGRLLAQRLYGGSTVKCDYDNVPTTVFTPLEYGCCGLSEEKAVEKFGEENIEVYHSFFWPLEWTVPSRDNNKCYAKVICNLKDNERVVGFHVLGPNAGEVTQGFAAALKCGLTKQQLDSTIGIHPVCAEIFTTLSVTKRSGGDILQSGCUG
Transient receptor potential cation channel subfamily V member 1 (Homo sapiens), sequence (Q8NER1 whole entry, looked up): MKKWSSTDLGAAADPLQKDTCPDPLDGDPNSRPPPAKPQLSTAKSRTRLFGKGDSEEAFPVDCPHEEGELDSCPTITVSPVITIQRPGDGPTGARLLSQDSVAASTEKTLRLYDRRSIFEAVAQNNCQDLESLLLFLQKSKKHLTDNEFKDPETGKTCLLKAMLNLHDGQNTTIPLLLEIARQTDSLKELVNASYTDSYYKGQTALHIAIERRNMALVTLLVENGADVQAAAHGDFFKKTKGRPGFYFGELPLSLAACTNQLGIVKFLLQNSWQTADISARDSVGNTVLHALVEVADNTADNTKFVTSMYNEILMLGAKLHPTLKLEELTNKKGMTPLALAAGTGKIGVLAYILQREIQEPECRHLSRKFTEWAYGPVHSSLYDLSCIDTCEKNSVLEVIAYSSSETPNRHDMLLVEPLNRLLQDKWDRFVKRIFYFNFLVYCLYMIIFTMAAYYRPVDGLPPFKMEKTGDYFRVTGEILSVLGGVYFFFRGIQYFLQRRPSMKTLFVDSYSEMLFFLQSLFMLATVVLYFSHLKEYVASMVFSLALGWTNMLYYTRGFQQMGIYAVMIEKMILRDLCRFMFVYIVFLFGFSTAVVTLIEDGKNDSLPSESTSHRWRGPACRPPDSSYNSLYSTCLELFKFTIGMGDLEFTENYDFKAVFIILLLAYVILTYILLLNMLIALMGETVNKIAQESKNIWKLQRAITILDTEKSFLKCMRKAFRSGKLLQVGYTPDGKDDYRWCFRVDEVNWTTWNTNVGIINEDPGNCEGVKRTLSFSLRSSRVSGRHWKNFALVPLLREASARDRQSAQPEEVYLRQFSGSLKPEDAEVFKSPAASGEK
DNA polymerase III PolC-type (Bacillus subtilis (strain 168)), sequence (P13267 whole entry, looked up): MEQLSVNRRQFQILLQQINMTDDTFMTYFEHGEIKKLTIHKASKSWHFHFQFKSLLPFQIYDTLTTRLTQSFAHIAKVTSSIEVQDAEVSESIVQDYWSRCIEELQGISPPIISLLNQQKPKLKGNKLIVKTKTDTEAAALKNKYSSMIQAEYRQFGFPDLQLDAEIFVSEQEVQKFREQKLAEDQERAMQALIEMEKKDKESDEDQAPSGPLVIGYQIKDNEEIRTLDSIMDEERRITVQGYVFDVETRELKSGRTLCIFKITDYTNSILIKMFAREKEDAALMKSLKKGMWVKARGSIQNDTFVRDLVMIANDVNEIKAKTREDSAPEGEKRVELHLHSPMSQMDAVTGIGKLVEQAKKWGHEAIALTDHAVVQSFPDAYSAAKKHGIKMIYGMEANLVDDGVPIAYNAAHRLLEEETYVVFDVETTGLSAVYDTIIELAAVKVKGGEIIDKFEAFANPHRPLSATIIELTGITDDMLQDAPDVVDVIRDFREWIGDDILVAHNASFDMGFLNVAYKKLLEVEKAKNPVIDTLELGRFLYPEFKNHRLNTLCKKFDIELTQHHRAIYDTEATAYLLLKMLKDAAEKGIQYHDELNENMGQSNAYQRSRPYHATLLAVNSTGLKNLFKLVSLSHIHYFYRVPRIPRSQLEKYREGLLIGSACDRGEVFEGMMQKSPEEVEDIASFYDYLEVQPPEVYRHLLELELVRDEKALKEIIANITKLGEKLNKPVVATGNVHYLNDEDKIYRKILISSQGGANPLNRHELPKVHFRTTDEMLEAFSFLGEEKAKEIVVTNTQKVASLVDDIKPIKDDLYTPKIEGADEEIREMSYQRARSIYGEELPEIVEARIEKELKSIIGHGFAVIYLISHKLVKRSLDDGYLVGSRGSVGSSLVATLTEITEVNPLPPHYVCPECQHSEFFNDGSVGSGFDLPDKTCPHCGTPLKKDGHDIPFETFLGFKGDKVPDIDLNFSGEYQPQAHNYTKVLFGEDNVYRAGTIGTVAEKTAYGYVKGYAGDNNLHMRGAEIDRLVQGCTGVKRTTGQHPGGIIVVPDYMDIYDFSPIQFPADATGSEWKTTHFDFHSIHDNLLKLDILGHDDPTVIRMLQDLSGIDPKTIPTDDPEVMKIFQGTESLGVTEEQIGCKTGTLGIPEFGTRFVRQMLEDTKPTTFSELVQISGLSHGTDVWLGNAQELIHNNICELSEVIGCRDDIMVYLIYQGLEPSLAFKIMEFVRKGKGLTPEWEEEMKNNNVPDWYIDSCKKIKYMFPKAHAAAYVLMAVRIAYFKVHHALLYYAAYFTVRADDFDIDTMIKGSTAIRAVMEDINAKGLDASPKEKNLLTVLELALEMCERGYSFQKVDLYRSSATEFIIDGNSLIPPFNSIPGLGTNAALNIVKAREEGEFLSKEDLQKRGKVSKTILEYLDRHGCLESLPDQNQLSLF

As for `Oc1ccc(/C=C/c2cc(O)cc(O)c2)cc1`, the result in test [1], in test [2], in [3], in test [4], in test [5] and in test [6] was inactive. Further, the result in test [7], in test [8], in test [9], in [10], in test [11] and in test [12] was inactive. For the same compound, the compound was classed as inactive in test [13], in [14] and in test [15]. For the same compound, the Potency in test [16] is 2.91 µM (active). For the compound `CC1=C(/C=C/C(C)=C/C=C/C(C)=C/C(=O)Oc2c(C)c(C)c3c(c2C)CC[C@@](C)(CCC[C@H](C)CCC[C@H](C)CCCC(C)C)O3)C(C)(C)CCC1`, in [17], the Potency entry is “inactive”.

`Cc1cccc(Nc2ncccc2C(=O)O)c1C`: in test [17], the Potency entry is “inactive”. Still for that read-out and setting: to `O=C1[O][Bi][O]c2ccccc21` belongs “inactive”. Regarding `CCCCCCCCCCCC(=O)N(CCO)CCO`, the Potency entry in test [17] was “inactive”. The same measure, in the same setting: the result for `Cc1ccccn1` reads “inactive”; that for `CC(=O)[C@H]1CC[C@H]2[C@@H]3C=CC4=CC(=O)CC[C@@]4(C)[C@H]3CC[C@]12C`, “inactive”. Same read-out and setting: to `C/C=C/C=C/C(=O)O` belongs “inactive”; to `CC1CCC(NC(=O)N(CCCl)N=O)CC1` (stereo not given), “inactive”.

As to `CCN(CC)C(=O)c1cccnc1`, the Potency entry in test [17] was “inactive”. Consider `N[C@H](CC(=O)O)C(=O)O`, for which the Potency entry in test [17] was “inactive”.

For the compound `Nc1nccs1`, in [17], the Potency entry is “inactive”. `O=C(O)c1ccc(NC(=O)[C@H](Cc2ccc(O)cc2)NC(=O)c2ccccc2)cc1`: the Potency result in [17] was “inactive”. The same measure, in the same setting: to `Oc1ccc(Cl)c2c1CCC2` belongs “inactive”; to `O=C(O)CCC/C=C\C[C@@H]1[C@@H](/C=C/[C@@H](O)COc2cccc(C(F)(F)F)c2)[C@H](O)C[C@@H]1O`, “inactive”. The same measure, in the same setting: to `COC(=O)[C@@H](N)CS` belongs “inactive”; to `OCCCNc1ccccc1`, “inactive”. On the same count and under the same terms, the result for `CCCCCCCCCCCCCCCCCC(=O)OC[C@@H](O)[C@H]1OC[C@H](O)[C@H]1O` reads “inactive”. Take `O=C(O)CCC/C=C\C[C@@H]1[C@@H](/C=C/[C@@H](O)COc2cccc(Cl)c2)[C@H](O)C[C@@H]1O`: in test [17], the Potency entry was “inactive”. Same read-out and setting: to `CC(C)c1ncc([N+](=O)[O-])n1C` belongs “inactive”; to `O=C(O)Cc1cc(I)c(Oc2ccc(O)c(I)c2)c(I)c1`, “inactive”. On the same count and under the same terms, the result for `CC(C)(COP(=O)(O)OP(=O)(O)OC[C@H]1O[C@@H](n2cnc3c(N)ncnc32)[C@H](O)[C@@H]1OP(=O)(O)O)C(O)C(=O)NCCC(=O)NCCS` (stereo not given in full) reads “inactive”; that for `CC(/C=C/C=C(\C)C(=O)O[C@@H]1O[C@H](CO[C@@H]2O[C@H](CO)[C@@H](O)[C@H](O)[C@H]2O)[C@@H](O)[C@H](O)[C@H]1O)=C\C=C\C=C(C)\C=C\C=C(/C)C(=O)O[C@@H]1O[C@H](CO[C@@H]2O[C@H](CO)[C@@H](O)[C@H](O)[C@H]2O)[C@@H](O)[C@H](O)[C@H]1O`, “inactive”.

`CCC(Cc1c(I)cc(I)c(O)c1I)C(=O)O` (stereo not given): the Potency entry in test [17] was “inactive”. As for `CC1CC(OC(=O)C(O)c2ccccc2)CC(C)(C)C1` (stereo not given), the Potency entry in test [17] is “inactive”. Regarding `CCCC(=O)O`, the Potency entry in [17] was “inactive”. Same read-out and setting: the result for `CS(=O)(=O)c1ccc([C@@H](O)[C@@H](COC(=O)CN)NC(=O)C(Cl)Cl)cc1` reads “inactive”. Still for that read-out and setting: to `CCCCC/C=C\C/C=C\C/C=C\CCCCC(=O)O` belongs “inactive”; to `CCCCCCCCCC(=O)NO`, “inactive”. Same read-out and setting: to `CCCCCCOC(=O)c1cccnc1` belongs “inactive”. `O=C(O)CCC(=O)c1ccc(-c2ccccc2)cc1`: the Potency entry in [17] was “inactive”. Still for that read-out and setting: the result for `CCN(CC)CCOc1ccc2nc(N(C)C)sc2c1` reads “inactive”. The same measure, in the same setting: the result for `[O-][N+](=Nc1ccccc1)c1ccccc1` reads “inactive”; that for `COC(=O)c1ccccc1O`, “inactive”; that for `CC12CCC(C1)C(C)(C)C2=O` (stereo not given), “inactive”. Still for that read-out and setting: to `NC(=S)NS(=O)(=O)c1ccc(N)cc1` belongs “inactive”.

Consider `COC(=O)C(CN)c1c[nH]c2ccc(OC)cc12` (stereo not given), for which the Potency result in test [17] is “inactive”. Take `CC(=O)[O][Al][O]C(C)=O`: in [17], the Potency entry is “inactive”. Still for that read-out and setting: to `CCSc1ccc2c(c1)N(CCCN1CCN(C)CC1)c1ccccc1S2` belongs “inactive”; to `Cc1c(Cl)cccc1Nc1ncccc1C(=O)O`, “inactive”.
